The results in this text go back to PubChem BioAssay.

Structures are written as SMILES. Results filed as inconclusive are left out. The source made the active and inactive calls.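 The calls were made as follows, unless noted: active = GFP signal, as percent of the solvent control, above the screen mean plus 3 SD, about 149; inconclusive = no reading because the compound's own fluorescence upset strain identification; inactive = the rest.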

Test [1] can be described thus: yeast TOR pathway RPL19A-GFP modulators, primary screen, cell-based, S. cerevisiae, multiplex flow cytometry (AID 1862; in the data active = percent of DMSO control GFP below about 86%;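 also: lower values mimic rapamycin by blocking the RPL19A rise seen in DMSO cells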). Particulars: S. cerevisiae RPL19A-GFP strain, flow cytometry fluorescence, 3 h; at 10 µM; stronger effect = lower value. Background: A flow cytometer gives signals particle by particle.
Test [2] in a line: modulators of MEP2-GFP levels in yeast, primary screen, S. cerevisiae, multiplex flow cytometry (AID 1867;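 active = GFP response, as percent of the DMSO control, above the screen-wide mean plus 3 SD, about 139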;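 also: median GFP channel fluorescence of barcode-gated MEP2-GFP cells measured by flow cytometry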). Particulars: S. cerevisiae MEP2-GFP strain, 3 h, at 10 µM, stronger effect = higher value, 100% means same as DMSO wells.
Test [3] in a line: modulators of CIT2-GFP expression in yeast, primary screen, S. cerevisiae, GFP fusion, multiplex flow cytometry (AID 1870;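 active = percent response above a set limit, the screen-wide mean plus 3 SD, cut at about 130% in these data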;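 also: barcoded CIT2-GFP strain pooled with four other GFP strains with rapamycin as positive control; median GFP fluorescence per well over plate mean of DMSO wells so 100% = DMSO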). The settings on record: 3 h, at 10 µM, stronger effect = higher value.
Test [4] is described as follows: modulators of LAP4-GFP expression in yeast, primary screen, S. cerevisiae, multiplex flow cytometry (AID 1873). The settings on record: 3 h, at 10 µM, stronger effect = higher value.
Test [5] in a line: modulators of AGP1-GFP expression in yeast TOR pathway, primary screen, cell-based, multiplex flow cytometry, S. cerevisiae (AID 1887;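 active = GFP signal above the screen-wide mean plus 3 SD, that is over about 124.5% of the solvent control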;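 also: AGP1-GFP fusion strain of S. cerevisiae within a five-strain barcoded multiplex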). Particulars: 3 h, at 10 µM, stronger effect = higher value.
A short description of test [6]: inhibitors of CD8+ T cell-vesicle binding, pilot screen, LFA-1/ICAM-1 modulator project, MLPCN validation set, flow cytometry (AID 2523;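 active = response below a set limit, under 55% cells CD8-positive and vesicle-bound, and CD8 cells' 90th-percentile brightness under 279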;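 as to vesicle binding response: mean PE anti-B7-1 fluorescence of CD8+ cells relative to row control; 100% = QL9-loaded vesicles with DMSO vehicle in the same plate row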). Particulars: 2C mouse CD8+ T cells, at 7 µM, stronger effect = lower value; double positive events: measured here: CD8+/vesicle+ event percentage.
Test [7] addresses Integrin beta-1 (Homo sapiens) + Integrin alpha-4 (Homo sapiens) (UniProt P13612+P05556). As to the kind of experiment: inhibition of HUTS-21 binding to VLA-4, pilot screen, VLA-4 allosteric modulator project, U937 cells, HUTS-21 mAb, flow cytometry, validation set (AID 2674;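 active = inhibition above 50%, about 3 SD of the validation set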;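 also: antibody binding induced by the VLA-4 ligand LDV present at three times its Kd; 0% = LDV ligand with antibody and no compound and 100% = antibody without LDV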). The settings on record: HUTS-21 LIBS mAb binding, at 6.7 µM, stronger effect = higher value, binding induced by LDV ligand.

Test [8] is described as follows: superoxide lowering in aged yeast cells, pilot screen, validation compound set (AID 2706;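 active = superoxide response below 65% of plate, a cut near 3 SD across the whole screen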;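 also: yeast exposed to compound for one week at 30 degrees C before staining; 100% = mean of all compound wells on the same plate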). Particulars: S. cerevisiae aging, superoxide DHE fluorescence; at 10 µM; stronger effect = lower value.
Test [9] concerns the target Beta-adrenergic receptor kinase 1 (Homo sapiens) (UniProt P25098). As to the kind of experiment: GRK2 binders displacing RNA aptamer, biochemical, validation, human GRK2, bead flow cytometry (AID 488806;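 active = aptamer binding inhibition above 30%, about 3 SD of noise from non-fluorescent compounds; inactive = inhibition at or below 30%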). Particulars: bead-bound GRK2, FAM-aptamer displacement, at 10 µM, stronger effect = higher value.
Test [10] concerns the target Beta-2 adrenergic receptor (Homo sapiens) (UniProt P07550). As to the kind of experiment: beta2AR agonists driving receptor internalization, pilot screen, cell-based, FAP fluorogen, flow cytometry, validation set (AID 504459;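 active = percent response above 42, roughly 3 SD of non-fluorescent test compounds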;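 also: agonist-driven loss of surface beta2AR via internalization measured by FAP dye flow cytometry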). Particulars: Am2.2-beta2AR cells, FAP surface receptor flow cytometry; at 10 µM; stronger effect = higher value.
Test [11] deals with AP-2 complex subunit beta (Homo sapiens) (UniProt P63010). Briefly: inhibitors of arrestin peptide binding to AP2, pilot screen, biochemical, validation set, GST-AP2 beads, flow cytometry (AID 504541;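 active = inhibition above 54%, about 3 SD of non-fluorescent compounds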;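 also: AP2 carries R879A mutation and is captured from E. coli lysate; bead-bound FITC arrestin peptide fluorescence measuring arrestin peptide binding to AP2; 0% = DMSO wells and 100% = excess unlabeled arrestin peptide control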). Particulars: FITC arrestin peptide, at 10 µM, stronger effect = higher value, AP2 beta2 appendage fragment, R879A mutant.
Test [12] can be described thus: yeast V-ATPase proton transport modulators, S. cerevisiae, pHLuorin, HTS validation (AID 504600; in the data active = response above about 15%;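 also: plate controls were DMSO for no effect and reference compound for full effect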). Particulars: S. cerevisiae pHLuorin cytosolic pH, at 10 µM, stronger effect = higher value.
Test [13] deals with anti-desmoglein-3 scFv antibody binding to human DSG3. As to the kind of experiment: inhibitors of anti-DSG3 scFv binding to DSG3, pilot screen, biochemical, validation compound set, bead-based, flow cytometry (AID 588368;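 active = binding below the plate cutoff, the plate median minus 3 SD, with a reading above zero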;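 also: signal is the median channel fluorescence of bead-bound GFP antibody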). Particulars: Protein G beads, DSG3-Fc, scFv-GFP binding, at 10 µM, stronger effect = lower value.
Test [14] in a line: inhibitors of fungal efflux pumps CDR1, CDR2, MDR1, pilot screen, validation compound set, multiplex, phenotypic (AID 588506;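 active = efflux inhibition above 0.42, the validation set average plus 4 SD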;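 also: Nile Red retained in cells so higher fluorescence means more efflux inhibition; 0 = negative control wells and 1 = enniatin B 25 µM full block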). Particulars: S. cerevisiae pump-expressing triplex, Nile Red efflux flow cytometry; at 10 µM; stronger effect = higher value; the pumps come from Candida albicans.
Test [15] deals with ATP-binding cassette sub-family B member 6 (Homo sapiens) (UniProt Q9NP58). As to the kind of experiment: ABCB6 transporter inhibitors, pilot screen, K562-ABCB6 cells, flow cytometry, validation set (AID 588550;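 active = inhibition above the screen-wide mean plus 3 SD, about 51%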;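 also: 0% = DMSO wells and 100% = benzethonium chloride 70 µM positive control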). Particulars: K562-ABCB6 porphyrin accumulation, 1 h, at 10 µM, stronger effect = higher value.
Test [16] is described as follows: promoters of myeloid differentiation in arrested cells, primary screen, cell-based, GFP/MAC1 double positive, flow cytometry, validation set (AID 588685;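 active = differentiation response of at least 50%, scaled between solvent and reference control, from cells with both markers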;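 also: compound exposure lasts four days before antibody staining and flow analysis; 0% = DMSO wells and 100% = 5 µM fulvestrant positive control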). The settings on record: ER-HoxA9 marrow cells, stronger effect = higher value, normalized: vehicle 0, fulvestrant 100.

Chain of AP-2 complex subunit beta (Homo sapiens) (P63010 whole entry, looked up, the tested form may be a part, one chain of several): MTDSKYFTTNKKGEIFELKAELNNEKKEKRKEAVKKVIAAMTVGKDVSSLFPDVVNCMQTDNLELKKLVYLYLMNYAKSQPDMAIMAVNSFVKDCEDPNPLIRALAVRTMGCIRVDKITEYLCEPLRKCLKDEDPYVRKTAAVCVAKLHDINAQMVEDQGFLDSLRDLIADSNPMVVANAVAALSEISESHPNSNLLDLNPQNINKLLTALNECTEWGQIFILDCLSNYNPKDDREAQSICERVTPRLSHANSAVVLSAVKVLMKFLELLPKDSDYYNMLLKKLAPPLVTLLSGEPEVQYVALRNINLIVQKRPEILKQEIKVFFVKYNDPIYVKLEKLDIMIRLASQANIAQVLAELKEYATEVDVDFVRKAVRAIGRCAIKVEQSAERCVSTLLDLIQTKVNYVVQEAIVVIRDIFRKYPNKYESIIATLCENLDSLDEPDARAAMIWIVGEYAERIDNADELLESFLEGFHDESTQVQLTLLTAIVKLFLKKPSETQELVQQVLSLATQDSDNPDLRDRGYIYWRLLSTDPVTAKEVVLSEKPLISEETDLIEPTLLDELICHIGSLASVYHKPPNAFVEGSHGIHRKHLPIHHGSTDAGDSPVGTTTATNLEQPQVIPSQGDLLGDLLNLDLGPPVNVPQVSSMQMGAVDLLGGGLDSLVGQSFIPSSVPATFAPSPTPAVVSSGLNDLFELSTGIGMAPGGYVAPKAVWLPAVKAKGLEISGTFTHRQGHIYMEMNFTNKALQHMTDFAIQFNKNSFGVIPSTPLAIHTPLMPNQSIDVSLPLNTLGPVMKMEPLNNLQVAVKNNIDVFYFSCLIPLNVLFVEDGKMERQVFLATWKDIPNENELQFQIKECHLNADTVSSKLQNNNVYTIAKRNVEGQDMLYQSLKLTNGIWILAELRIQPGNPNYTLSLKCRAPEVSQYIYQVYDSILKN
Chain of ATP-binding cassette sub-family B member 6 (Homo sapiens) (Q9NP58 whole entry, looked up): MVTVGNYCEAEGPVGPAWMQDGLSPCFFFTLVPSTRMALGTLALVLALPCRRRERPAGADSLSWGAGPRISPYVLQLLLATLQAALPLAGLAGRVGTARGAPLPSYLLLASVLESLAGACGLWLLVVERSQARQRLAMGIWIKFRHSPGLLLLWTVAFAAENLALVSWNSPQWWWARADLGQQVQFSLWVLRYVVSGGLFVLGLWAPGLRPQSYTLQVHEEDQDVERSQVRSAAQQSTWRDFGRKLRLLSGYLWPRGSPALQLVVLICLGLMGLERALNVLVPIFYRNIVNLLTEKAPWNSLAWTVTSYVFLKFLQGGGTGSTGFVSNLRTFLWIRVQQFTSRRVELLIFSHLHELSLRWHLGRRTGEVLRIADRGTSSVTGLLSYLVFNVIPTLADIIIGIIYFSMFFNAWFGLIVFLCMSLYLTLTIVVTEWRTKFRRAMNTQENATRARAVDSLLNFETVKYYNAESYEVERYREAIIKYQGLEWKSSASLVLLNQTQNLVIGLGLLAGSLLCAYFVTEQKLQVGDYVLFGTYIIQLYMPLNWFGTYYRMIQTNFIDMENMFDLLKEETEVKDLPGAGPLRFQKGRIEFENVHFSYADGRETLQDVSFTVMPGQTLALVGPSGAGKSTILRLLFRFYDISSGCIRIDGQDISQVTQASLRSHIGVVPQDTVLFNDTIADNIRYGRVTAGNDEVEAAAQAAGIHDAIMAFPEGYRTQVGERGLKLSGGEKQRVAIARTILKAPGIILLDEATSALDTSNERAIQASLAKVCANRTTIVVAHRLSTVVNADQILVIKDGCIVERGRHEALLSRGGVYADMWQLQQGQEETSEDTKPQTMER
Chain of Beta-2 adrenergic receptor (Homo sapiens) (P07550 whole entry, looked up): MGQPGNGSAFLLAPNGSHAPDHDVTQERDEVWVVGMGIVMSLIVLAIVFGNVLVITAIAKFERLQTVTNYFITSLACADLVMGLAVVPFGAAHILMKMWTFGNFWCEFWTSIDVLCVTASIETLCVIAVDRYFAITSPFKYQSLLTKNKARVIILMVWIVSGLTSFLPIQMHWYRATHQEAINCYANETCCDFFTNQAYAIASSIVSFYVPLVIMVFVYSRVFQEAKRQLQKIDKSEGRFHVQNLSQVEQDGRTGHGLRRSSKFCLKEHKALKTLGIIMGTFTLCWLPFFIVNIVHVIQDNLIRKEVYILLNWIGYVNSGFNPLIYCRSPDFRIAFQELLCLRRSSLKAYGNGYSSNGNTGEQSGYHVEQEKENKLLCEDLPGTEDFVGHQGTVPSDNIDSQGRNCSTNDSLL
Chain of Integrin beta-1 (Homo sapiens) + Integrin alpha-4 (Homo sapiens) (P05556 whole entry, looked up): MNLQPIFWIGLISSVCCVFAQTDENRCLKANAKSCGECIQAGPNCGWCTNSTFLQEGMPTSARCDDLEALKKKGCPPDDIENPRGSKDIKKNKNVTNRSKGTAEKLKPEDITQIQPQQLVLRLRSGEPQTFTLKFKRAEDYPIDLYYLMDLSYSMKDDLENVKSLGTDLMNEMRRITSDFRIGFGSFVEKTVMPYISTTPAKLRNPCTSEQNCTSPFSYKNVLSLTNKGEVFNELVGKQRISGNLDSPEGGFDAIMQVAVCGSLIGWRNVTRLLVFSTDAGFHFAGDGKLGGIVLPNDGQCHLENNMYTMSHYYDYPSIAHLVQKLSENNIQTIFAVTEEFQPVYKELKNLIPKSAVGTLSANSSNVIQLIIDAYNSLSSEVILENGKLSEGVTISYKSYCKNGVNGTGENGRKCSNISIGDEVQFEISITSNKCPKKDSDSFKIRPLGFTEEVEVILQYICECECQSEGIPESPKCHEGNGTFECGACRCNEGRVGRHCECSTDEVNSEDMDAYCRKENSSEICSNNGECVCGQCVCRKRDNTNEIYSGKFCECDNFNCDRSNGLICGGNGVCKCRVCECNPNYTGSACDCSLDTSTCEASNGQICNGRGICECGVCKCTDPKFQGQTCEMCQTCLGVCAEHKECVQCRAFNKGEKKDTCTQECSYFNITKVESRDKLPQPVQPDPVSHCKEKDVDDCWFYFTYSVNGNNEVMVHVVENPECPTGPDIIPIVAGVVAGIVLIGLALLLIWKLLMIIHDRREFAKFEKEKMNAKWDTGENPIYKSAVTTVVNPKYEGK
Chain of Integrin beta-1 (Homo sapiens) + Integrin alpha-4 (Homo sapiens) (P13612 whole entry, looked up): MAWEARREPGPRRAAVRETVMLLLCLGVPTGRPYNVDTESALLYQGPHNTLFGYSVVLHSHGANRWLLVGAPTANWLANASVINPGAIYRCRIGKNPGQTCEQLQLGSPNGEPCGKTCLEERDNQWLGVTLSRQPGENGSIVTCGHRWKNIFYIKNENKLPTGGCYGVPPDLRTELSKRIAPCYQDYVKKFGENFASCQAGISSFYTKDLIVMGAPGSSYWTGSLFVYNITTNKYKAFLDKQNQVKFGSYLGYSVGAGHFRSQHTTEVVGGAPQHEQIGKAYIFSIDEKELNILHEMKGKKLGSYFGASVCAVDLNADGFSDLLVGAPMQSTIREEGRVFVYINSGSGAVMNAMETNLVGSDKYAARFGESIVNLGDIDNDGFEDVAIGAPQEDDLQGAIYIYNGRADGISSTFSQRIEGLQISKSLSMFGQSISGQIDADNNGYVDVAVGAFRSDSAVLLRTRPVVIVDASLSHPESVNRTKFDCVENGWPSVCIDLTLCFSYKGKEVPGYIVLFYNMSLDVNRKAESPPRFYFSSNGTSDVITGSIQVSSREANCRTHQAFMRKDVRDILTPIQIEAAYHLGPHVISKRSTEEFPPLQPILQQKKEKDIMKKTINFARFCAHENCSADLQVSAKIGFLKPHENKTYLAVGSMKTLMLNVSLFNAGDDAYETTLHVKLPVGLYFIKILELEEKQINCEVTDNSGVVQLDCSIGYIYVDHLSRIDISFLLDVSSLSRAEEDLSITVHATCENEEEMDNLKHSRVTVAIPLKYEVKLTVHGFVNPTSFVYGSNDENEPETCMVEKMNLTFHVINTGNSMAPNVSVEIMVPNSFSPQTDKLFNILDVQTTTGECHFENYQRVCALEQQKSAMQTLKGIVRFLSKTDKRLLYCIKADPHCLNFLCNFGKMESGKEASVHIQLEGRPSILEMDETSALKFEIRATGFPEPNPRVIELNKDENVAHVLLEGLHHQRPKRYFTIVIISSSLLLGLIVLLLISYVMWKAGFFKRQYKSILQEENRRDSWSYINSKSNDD
Chain of Beta-adrenergic receptor kinase 1 (Homo sapiens) (P25098 whole entry, looked up): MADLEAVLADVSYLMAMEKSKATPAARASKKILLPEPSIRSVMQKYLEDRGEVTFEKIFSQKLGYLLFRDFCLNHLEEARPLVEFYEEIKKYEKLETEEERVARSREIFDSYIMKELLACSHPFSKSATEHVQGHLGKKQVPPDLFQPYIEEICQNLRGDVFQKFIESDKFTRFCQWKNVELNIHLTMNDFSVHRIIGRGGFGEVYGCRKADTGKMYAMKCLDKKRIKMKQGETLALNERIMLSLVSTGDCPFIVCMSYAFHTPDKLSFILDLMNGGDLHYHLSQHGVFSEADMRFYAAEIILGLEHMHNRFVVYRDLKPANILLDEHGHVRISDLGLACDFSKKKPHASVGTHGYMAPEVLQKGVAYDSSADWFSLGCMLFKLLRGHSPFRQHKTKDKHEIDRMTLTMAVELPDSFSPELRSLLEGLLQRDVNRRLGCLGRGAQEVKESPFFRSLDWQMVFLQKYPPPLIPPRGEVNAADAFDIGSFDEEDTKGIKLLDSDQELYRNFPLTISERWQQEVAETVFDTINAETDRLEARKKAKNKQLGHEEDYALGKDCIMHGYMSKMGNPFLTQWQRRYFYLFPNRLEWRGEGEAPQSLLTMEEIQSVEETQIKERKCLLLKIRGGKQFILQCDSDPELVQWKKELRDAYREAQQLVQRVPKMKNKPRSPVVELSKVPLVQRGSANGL

Broadly, the inhibition is the drop in the measured response relative to a control, in per cent. In the case of `OCCN(CCO)c1nc(N2CCCCC2)c2nc(N(CCO)CCO)nc(N3CCCCC3)c2n1`, in test [1], the percent of DMSO control GFP was 105% (inactive). The values for the GFP response vs DMSO in test [2] and in [4] were 102% (inactive) and 107% (inactive), respectively. In addition, in test [3], the percent response of DMSO control was 100% (inactive). For the same compound, in test [5], the GFP response, % of DMSO was 108% (inactive). The compound also showed a double positive events in [6] of 62.5%. In addition, in [6], the vesicle binding response is 175% (inactive). For the same compound, the inhibition in test [7] was -9.63% (inactive); in [11], 18.6% (inactive); in test [15], -6% (inactive). In addition, the superoxide response (% of plate) in test [8] was 98% (inactive). In [9], the aptamer binding inhibition is 3% (inactive). Besides, the response in test [10] is 7.65% (inactive); in test [12], 15.4% (active). In addition, in [13], the binding (% of control) was 106% (inactive). The efflux inhibition (fraction of control) in [14] is 0.08 (inactive). Also, in test [16], the differentiation response was -7.94% (inactive).
For `Cc1ccc(CSCC(=O)N2CCCC2)cc1`, in test [1], the percent of DMSO control GFP was 102% (inactive). Also, the GFP response vs DMSO in test [2] is 98.7% (inactive); in test [4], 106% (inactive). In test [3], the percent response of DMSO control is 101% (inactive). The GFP response, % of DMSO in test [5] is 106% (inactive). In addition, the double positive events in test [6] was 63.7%. In addition, the vesicle binding response in [6] is 132% (inactive). Further, the inhibition in test [7] was 20.4% (inactive); in test [11], -2.44% (inactive); in test [15] it was 0% (inactive). In addition, the superoxide response (% of plate) in test [8] is 95% (inactive). Moreover, the aptamer binding inhibition in [9] was -2% (inactive). In addition, the response in [10] was 7.33% (inactive); in [12] it was -8.52% (inactive). The binding (% of control) in test [13] is 97.9% (inactive). Moreover, the efflux inhibition (fraction of control) in test [14] was -0.05 (inactive). Besides, the differentiation response in test [16] is -8.96% (inactive).
As to `CC(C)N1C(=O)/C(=C\c2nc3ccccc3c(=O)[nH]2)c2ccccc21`, the percent of DMSO control GFP in [1] was 103% (inactive). The GFP response vs DMSO was 106% (inactive) in test [2] and 128% (inactive) in test [4]. Also, the percent response of DMSO control in [3] was 103% (inactive). In addition, the GFP response, % of DMSO in [5] is 93.8% (inactive). Further, the double positive events in test [6] came out at 60.8%. Moreover, in [6], the vesicle binding response was 157% (inactive). Moreover, the inhibition in test [7] was -7.25% (inactive); in [11], -10.5% (inactive); in test [15], 6% (inactive). For the same compound, the superoxide response (% of plate) in [8] is 125% (inactive). In test [9], the aptamer binding inhibition was 6% (inactive). Besides, the figures for the response in test [10] and in test [12] were 32.8% (inactive) and -1.63% (inactive), respectively. Moreover, in test [13], the binding (% of control) was 101% (inactive). The efflux inhibition (fraction of control) in test [14] was -0.1 (inactive). Besides, in test [16], the differentiation response is -21.6% (inactive).
Consider `CC1(C)CC(c2csc(N)n2)CCO1` (stereo not given), for which the percent of DMSO control GFP in test [1] is 103% (inactive). The GFP response vs DMSO in test [2] is 106% (inactive); in [4] it was 86.8% (inactive). In test [3], the percent response of DMSO control was 106% (inactive). Moreover, the GFP response, % of DMSO in [5] was 101% (inactive). In addition, the double positive events in test [6] came to 65.9%. Besides, the vesicle binding response in [6] is 915% (inactive). Besides, the inhibition in [7] is 1.62% (inactive); in test [11], 8.95% (inactive); in test [15] it was -3% (inactive). For the same compound, the superoxide response (% of plate) in test [8] was 101% (inactive). Besides, the aptamer binding inhibition in [9] was 3% (inactive). The response is -0.12% (inactive) in test [10] and -0.04% (inactive) in test [12]. In addition, the binding (% of control) in [13] was 93.3% (inactive). In test [14], the efflux inhibition (fraction of control) is -0.14 (inactive). Further, the differentiation response in test [16] is -4.64% (inactive).
On to `Cn1c(=S)n(C)c2ccccc21`, for which the percent of DMSO control GFP in test [1] was 99.2% (inactive). The GFP response vs DMSO was 104% (inactive) in [2] and 110% (inactive) in [4]. The percent response of DMSO control in test [3] was 94.4% (inactive). Also, the GFP response, % of DMSO in test [5] is 104% (inactive). Also, the double positive events in test [6] is 61.4%. Moreover, the vesicle binding response in [6] was 264% (inactive). In addition, the inhibition was 16.8% (inactive) in test [7], 0.89% (inactive) in test [11] and 7% (inactive) in test [15]. In addition, the superoxide response (% of plate) in test [8] was 104% (inactive). Further, the aptamer binding inhibition in [9] is 3% (inactive). The figures for the response in test [10] and in [12] were 25.9% (inactive) and -1.79% (inactive), respectively. Further, the binding (% of control) in test [13] was 105% (inactive). The efflux inhibition (fraction of control) in test [14] is 0.08 (inactive). The differentiation response in test [16] was -4% (inactive).
